B1: VH:VL chains; a variant is named by its letters at X, in order (parent)
chain 1: QVQLVQSGAEVKKPGASVKVSCKASGYTFTDYXMHWVRQAPGQGLEWMGXVNPNXXXTTYNQKFEGRVTMTTDTSTSTAYMELRSLRSDDTAVYYCARXNXLDXWGQGTTVTVSS
chain 2: DIQMTQSPSSLSASVGDRVTITCSVSSSVSSIYLHWYQQKPGKAPKLLIYSTSNLASGVPSRFSGSGSGTDFTLTISSLQPEDFATYYCQVYSGYPLTFGGGTKVEIK

This is one part of the list. No count for the full screen is at hand.

The variants in this experiment derive from B1. Put plainly: yeast display scFab, FACS + sequencing. To be noted: with MET. In outline:
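A heavy-chain CDR mutant scFab library on yeast was enriched magnetically with HGFR-Fc-coated Protein A beads for two rounds and then by FACS after labelling with 1 nM HGFR-Fc and anti-Myc in PBSB with 1% milk for 3 h at room temperature, gating the top 50% antigen-positive cells. Antigen binding was judged positive if a sequence turned up in both antigen-positive deep-sequencing samples and negative if it turned up only in the input.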
As for SGGRDSGV, the antigen binding call is listed as “no binding”.

On to AARADDSA, for which the antigen binding call is recorded as “no binding”.

Consider YRAEGYVV, for which the antigen binding call is “binds”.

VGGGAAGV: the antigen binding call is “no binding”.

Regarding YRGRGFSD, the antigen binding call is reported as “binds”.

FRGRGFSA: the antigen binding call is reported as “no binding”.

Turning to YKGRGFSD, the antigen binding call was “no binding”.

For YRGRGFSA, the antigen binding call is listed as “binds”.

As for YTEKTFSD, the antigen binding call was “no binding”.

As for YRGRGVSD, the antigen binding call is given as “binds”.

Consider DTTGSDVY, for which the antigen binding call is reported as “no binding”.

As to ATGRAAGD, the antigen binding call was “no binding”.

For FRTGGSAD, the antigen binding call was “binds”.

As to FRTEGSAD, the antigen binding call is “binds”.

Consider FETGGYVY, for which the antigen binding call is “no binding”.

Regarding SEARSSSV, the antigen binding call was “no binding”.

With YATEGVWV, the antigen binding call is recorded as “no binding”.

With DARGGSSV, the antigen binding call is “no binding”.

As for AEREADWV, the antigen binding call is listed as “no binding”.

With VETGNDVA, the antigen binding call is recorded as “no binding”.

On to YRGGDYGA, for which the antigen binding call is on record as “no binding”.

With YRGKDSGS, the antigen binding call was “binds”.

Consider YRGKDSGA, for which the antigen binding call was “binds”.

For the variant YRGKDAGA, the antigen binding call is on record as “binds”.

As for VRKKGVSS, the antigen binding call is given as “no binding”.

Take VTGGDSSD: the antigen binding call is on record as “no binding”.

In the case of VRGKGSSS, the antigen binding call was “binds”.

On to VRAGDDSD, for which the antigen binding call is “no binding”.

For the variant VEGGGSSS, the antigen binding call was “no binding”.

On to VAGTGSSD, for which the antigen binding call was “no binding”.

Consider VRGKGSSD, for which the antigen binding call is “binds”.

On to VTGTGSSD, for which the antigen binding call is “no binding”.

Take VRRGDSSD: the antigen binding call was “binds”.

With VRTADDGA, the antigen binding call was “no binding”.

For the variant VAATADVA, the antigen binding call is “no binding”.

For the variant YKEGAYAD, the antigen binding call is “no binding”.

In the case of YKGEGYGV, the antigen binding call is reported as “no binding”.

Consider YKGEGDLV, for which the antigen binding call was “no binding”.

As for YKKTGYWV, the antigen binding call is on record as “no binding”.

YKETGYAV: the antigen binding call is “binds”.

In the case of YGGRGYAV, the antigen binding call is “no binding”.

In the case of YKGRGYLV, the antigen binding call is recorded as “binds”.

Turning to YKGRGYAV, the antigen binding call was “binds”.

Turning to YKGRGSLV, the antigen binding call is given as “binds”.

As to DAARGDSA, the antigen binding call is listed as “no binding”.

As to AKGGGDVV, the antigen binding call is “no binding”.

In the case of YAEEGVGY, the antigen binding call is on record as “no binding”.

With YRARGAVA, the antigen binding call is “binds”.

Take YRARGVGA: the antigen binding call is “binds”.

YRARGFGA: the antigen binding call was “no binding”.

Take YRARGAGA: the antigen binding call is “binds”.

For the variant SEARSSSY, the antigen binding call is recorded as “no binding”.

For the variant VEEEGAGV, the antigen binding call was “no binding”.

In the case of DTTKSDGV, the antigen binding call is reported as “no binding”.

In the case of YRARSAWA, the antigen binding call was “binds”.

Take YRERSSVA: the antigen binding call is “binds”.

Turning to YRARSAVA, the antigen binding call was “binds”.

With DRARTFVA, the antigen binding call is “no binding”.

For SEARSAVA, the antigen binding call is reported as “no binding”.

In the case of YRARSSVA, the antigen binding call is “binds”.

With SEARSAWA, the antigen binding call was “no binding”.

The values above are taken from the emibetuzumab library of Makowski et al. (2022).
